Here are results for 14 compounds from PubChem BioAssay (Tox21).

Values without a mark were called inactive. Records with an inconclusive call do not appear. The source made the active and inactive calls. Unless noted, calls come from the whole dose curve; as a rule, active = well fitted curve in the direction sought with a large enough effect in the repeat runs; inconclusive = weak or mixed curves; inactive = no such curve, though single readings can be large; an effect the other way counts as inactive or inconclusive.

A short description of experiment [1]: A CellTox Green Cytotoxicity Assay to monitor cytotoxicity in HepG2 cells - 24 hour (AID 1224878). Note: nearly all actives have a fitted effect of over 45% in size. Note: potency is the fitted concentration of half-maximal effect. In a few lines:
(§1)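 Cytotoxicity was tracked as dead-cell DNA fluorescence in HepG2 cells treated with test compounds at 37 C; each time-point value comes from one kinetic series spanning 0, 8, 16, 24, 32 and 40 h.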

A short description of experiment [2]: A CellTox Green Cytotoxicity Assay to monitor cytotoxicity in HepG2 cells - 40 hour (AID 1224879). Note: nearly all actives have a fitted effect of over 40% in size. Note: potency is the fitted concentration of half-maximal effect. In a few lines: as §1
The nature of experiment [3]: qHTS RealTime-Glo MT Cell Viability Assay in HEK293 cells - 0 hour (AID 1224880). Note: top concentration of the series differs between compounds; nearly all actives have a fitted effect of over 45% in size. In a few lines:
(§2)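 Kinetic, non-lysing viability readout. Seed HEK293 (600/well) with reagent, incubate 5 h at 37 C/5% CO2, pin 23 nL compound in DMSO, incubate at 37 C, read luminescence at 0, 8, 16, 24, 32, 40 h.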

Experiment [4] can be described thus: A CellTox Green Cytotoxicity Assay to monitor cytotoxicity in HepG2 cells - 32 hour (AID 1224883). Note: nearly all actives have a fitted effect of over 50% in size. A digest of the protocol: as §1
A short description of experiment [5]: A CellTox Green Cytotoxicity Assay to monitor cytotoxicity in HEK293 cells - 8 hour (AID 1224884). Note: nearly all actives have a fitted effect of over 35% in size. In a few lines:
(§3)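 Real-time, in one plate: 600 HEK293 cells/well with dead-cell DNA dye, pinned compound after 5 h, 37 C incubation over 40 h; viable cells give no appreciable fluorescence.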

Experiment [6] can be described thus: qHTS RealTime-Glo MT Cell Viability Assay in HEK293 cells - 24 hour (AID 1224886). Note: top concentration of the series differs between compounds; nearly all actives have a fitted effect of over 50% in size. In a few lines:
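Reads taken at 0, 8, 16, 24, 32 and 40 h from the same wells. HEK293 cells (600/well) carried RealTime-Glo reagents from seeding, with compound added after a 5 h settle at 37 C.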
In general terms: qHTS replaces the single test concentration by a dilution series.

Experiment [7] can be described thus: qHTS RealTime-Glo MT Cell Viability Assay in HEK293 cells - 8 hour (AID 1224887). Note: top concentration of the series differs between compounds; nearly all actives have a fitted effect of over 50% in size. In a few lines: as §2
Experiment [8] is described as follows: A CellTox Green Cytotoxicity Assay to monitor cytotoxicity in HEK293 cells - 16 hour (AID 1224888). Note: nearly all actives have a fitted effect of over 35% in size. In a few lines: as §3
Experiment [9] in a line: A CellTox Green Cytotoxicity Assay to monitor cytotoxicity in HepG2 cells - 8 hour (AID 1224890). Note: nearly all actives have a fitted effect of over 45% in size. In a few lines:
as §1

Experiment [10] is described as follows: qHTS assay to identify small molecule antagonists of the estrogen receptor alpha (ER-alpha) signaling pathway using the BG1 cell line in the presence of 0.1 nM 17-beta-estradiol - cell viability counter screen (AID 1259241). Note: nearly all actives have a fitted effect of over 40% in size. In a few lines: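 Cells were plated and left 24 hr, compounds in DMSO were pinned in, 17beta-estradiol was added to 0.1 nM final, and after 22 hr CellTiter-Fluor reagent was added for 30 min before fluorescence was read.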

Experiment [11] can be described thus: qHTS assay to identify small molecule antagonists of the androgen receptor (AR) signaling pathway using the MDA cell line in the presence of 0.5 nM R1881 - cell viability counter screen (AID 1259242). Note: nearly all actives have a fitted effect of over 45% in size. A digest of the protocol: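 Cells seeded at 3,000/well and allowed 5 hr at 37C, 0% CO2 before compound transfer and R1881 (0.5 nM final) addition; 16 hr later, live-cell protease fluorescence indicated cytotoxicity.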

Experiment [12] addresses Estrogen receptor (Homo sapiens) (UniProt P03372). The experiment can be described thus: qHTS assay to identify small molecule antagonists of the estrogen receptor alpha (ER-alpha) signaling pathway using the BG1 cell line in the presence of 0.1 nM 17-beta-estradiol (AID 1259244). Note: nearly all actives have a fitted effect of over 50% in size. In a few lines: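 Luciferase signal from VM7Luc4E2 ERE-reporter cells, co-dosed with test compound and 0.1 nM final 17beta-estradiol for 22 h, read with ONE-Glo.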

A short description of experiment [13]: qHTS assay to identify small molecule HDAC inhibitors (AID 1259364). A digest of the protocol:
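HCT-116 wt cells, 1,500/well, overnight attach. Compounds (DMSO) 2 h, 37 °C. HDAC-Glo I/II, 30 min RT. Luminescence.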

Experiment [14] can be described thus: qHTS RealTime-Glo MT Cell Viability Assay in HepG2 cells - 32 hour (AID 1224877). Note: nearly all actives have a fitted effect of over 55% in size. A digest of the protocol:
(§4)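 HepG2 suspension premixed with RealTime-Glo reagents is plated at 600 cells per well and left 5 h at 37 C/5% CO2. Compounds in DMSO then go in, and bioluminescence reflecting viable cell number is recorded over 40 h.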

The nature of experiment [15]: A CellTox Green Cytotoxicity Assay to monitor cytotoxicity in HEK293 cells - 32 hour (AID 1224881). Note: nearly all actives have a fitted effect of over 40% in size. In a few lines: as §3
Experiment [16] in a line: A CellTox Green Cytotoxicity Assay to monitor cytotoxicity in HepG2 cells - 0 hour (AID 1224882). Note: nearly all actives have a fitted effect of over 35% in size. In a few lines:
as §1

Experiment [17] in a line: qHTS RealTime-Glo MT Cell Viability Assay in HepG2 cells - 16 hour (AID 1224885). Note: nearly all actives have a fitted effect of over 50% in size. In a few lines:
as §4

The nature of experiment [18]: qHTS RealTime-Glo MT Cell Viability Assay in HepG2 cells - 0 hour (AID 1224889). Note: nearly all actives have a fitted effect of over 50% in size. A digest of the protocol: as §4
Experiment [19] is described as follows: qHTS assay to identify small molecule phospholipidosis (PLD) inducers (AID 1259344; active = well fitted curve in the direction sought with a large enough effect; an effect the other way counts as inactive or inconclusive). A digest of the protocol:
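Accumulated phospholipid, stained red by LipidTOX during 24 h compound treatment of HepG2 cells at 37 C, is quantified from images as pit number and intensity, normalised per cell using Hoechst-stained nuclei.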
% is set by controls: 0 for no effect and ±100 for the full control effect.

Estrogen receptor (Homo sapiens), sequence (P03372 whole entry, looked up): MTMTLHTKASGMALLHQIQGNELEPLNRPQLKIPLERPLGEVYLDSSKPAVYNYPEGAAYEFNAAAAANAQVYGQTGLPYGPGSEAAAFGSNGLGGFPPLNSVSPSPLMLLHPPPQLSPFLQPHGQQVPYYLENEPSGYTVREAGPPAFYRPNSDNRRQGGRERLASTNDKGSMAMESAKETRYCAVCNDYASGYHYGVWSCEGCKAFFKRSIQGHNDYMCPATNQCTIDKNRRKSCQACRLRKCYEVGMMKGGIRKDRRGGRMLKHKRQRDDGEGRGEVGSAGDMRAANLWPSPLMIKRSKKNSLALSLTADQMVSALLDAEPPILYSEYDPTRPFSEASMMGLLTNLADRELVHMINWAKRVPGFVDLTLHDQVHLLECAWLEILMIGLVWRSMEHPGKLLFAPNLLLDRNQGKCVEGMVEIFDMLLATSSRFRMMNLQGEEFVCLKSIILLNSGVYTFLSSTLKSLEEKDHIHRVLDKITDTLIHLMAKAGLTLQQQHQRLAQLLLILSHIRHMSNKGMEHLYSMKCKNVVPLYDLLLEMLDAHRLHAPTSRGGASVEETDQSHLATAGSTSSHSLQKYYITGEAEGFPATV

`CC(C)CCO`: the Potency entry in [1], in experiment [2], in [4], in [5], in experiment [6] and in experiment [7] was “inactive” each time. Moreover, the Potency entry in experiment [8], in experiment [9], in experiment [10], in [11], in [12] and in experiment [13] was “inactive” throughout. In addition, the compound was called inactive in experiment [3].
For the compound `C=C(C)C(=O)OCCCCCCOC(=O)C(=C)C`, the outcome in experiment [14], in [3] and in experiment [17] was inactive. For the same compound, the Potency entry in [1], in [2], in [15], in experiment [16], in experiment [4] and in experiment [5] was “inactive” throughout. Further, the Potency entry in experiment [6], in experiment [7], in experiment [8], in [18], in [9] and in experiment [10] was “inactive” in each case. Besides, the Potency entry in experiment [11] and in experiment [13] was “inactive” in each case.
On to `C=CC(C)(O)CC/C=C(\C)CC` (configuration not stated), for which the outcome in experiment [14], in experiment [3] and in experiment [17] was inactive. Also, the Potency result in experiment [1], in experiment [2], in [16], in experiment [4], in [5] and in experiment [6] was “inactive” throughout. Besides, the Potency result in experiment [7], in [8], in experiment [18], in [9], in [11] and in experiment [12] was “inactive” each time.
Consider `CCCCCC1CCCC(=O)O1` (configuration not stated), for which the result in experiment [14], in [3] and in experiment [17] was inactive. Also, the Potency entry in experiment [1], in experiment [2], in [15], in experiment [16], in [4] and in experiment [5] was “inactive” each time. Moreover, the Potency result in experiment [6], in experiment [7], in experiment [8], in experiment [18], in [9] and in experiment [11] was “inactive” in each case. In [13], the Potency entry is “inactive”.
Consider `CCNC(=O)NCCCOc1cccc(CN2CCCCC2)c1`, for which the outcome in experiment [14], in [3], in experiment [17] and in experiment [19] was inactive. For the same compound, the Potency in experiment [2] was 26.8 µM (active). Moreover, the Potency result in experiment [15], in experiment [16], in [5], in experiment [7], in experiment [8] and in experiment [18] was “inactive” in each case. The Potency result in experiment [9], in [10], in experiment [11], in experiment [12] and in experiment [13] was “inactive” each time.
As for `Cc1ccccc1N1CCN(CCc2nnc3n2CCCC3)CC1`, the result in experiment [14], in [3], in experiment [17] and in [19] was inactive. Further, the Potency entry in experiment [1], in experiment [2], in [15], in experiment [16], in experiment [4] and in experiment [5] was “inactive” throughout. Moreover, the Potency entry in experiment [7], in [8], in [18], in [9], in experiment [10] and in [11] was “inactive” in each case. Also, in [13], the Potency entry was “inactive”.
`C=C(C)C(=O)OC1CC(C)CC(C)(C)C1` (configuration not stated): the call in experiment [14], in experiment [3] and in experiment [17] was inactive. The Potency entry in experiment [1], in [15], in experiment [16], in experiment [5], in experiment [6] and in experiment [7] was “inactive” in each case. In addition, the Potency entry in experiment [8], in experiment [18], in experiment [9], in [10], in experiment [11] and in experiment [13] was “inactive” each time.
As to `COc1cc([N+](=O)[O-])ccc1N`, the result in experiment [14], in experiment [3] and in experiment [17] was inactive. Moreover, the Potency entry in experiment [1], in [2], in experiment [15], in [16], in experiment [4] and in experiment [5] was “inactive” in each case. Moreover, the Potency result in experiment [6], in experiment [7], in experiment [8], in [18], in experiment [9] and in experiment [12] was “inactive” throughout.
Consider `Cc1nc(C)nc(N2C[C@@H](C)N(c3ccnc([C@@H](C)O)n3)[C@@H](C)C2)n1`, for which the result in experiment [14], in experiment [3] and in [17] was inactive. In addition, the Potency entry in experiment [1], in experiment [2], in [15], in experiment [4], in experiment [5] and in experiment [6] was “inactive” throughout. For the same compound, the Potency entry in [7], in experiment [8], in experiment [18], in experiment [9], in experiment [10] and in [11] was “inactive” throughout. The Potency result in [12] is “inactive”.
Turning to `Cc1ccccc1C(=O)N1CC/C(=N\OS(=O)(=O)O)c2ccc(Cl)cc21`, the call in experiment [14], in experiment [3] and in experiment [17] was inactive. Further, the Potency in [1] was 26.8 µM (active); in experiment [2] it was 23.9 µM (active). For the same compound, the Potency result in experiment [15], in experiment [5], in experiment [6], in experiment [7], in [8] and in [18] was “inactive” in each case. In addition, the Potency result in experiment [10], in [11], in [12] and in experiment [13] was “inactive” each time. For the same compound, the PLD induction in experiment [19] is -2.19% [at 7.66 µM].
For the compound `O=S(=O)(O)c1cc(O)ccc1O`, the compound was called inactive in [14], in experiment [3] and in experiment [17]. Also, the Potency result in experiment [15], in experiment [16], in [5], in experiment [6], in experiment [7] and in experiment [8] was “inactive” in each case. The Potency entry in experiment [18], in experiment [9] and in experiment [13] was “inactive” in each case.
On to `CCCCCN(CCCOC)C(=O)C(CCC(=O)O)NC(=O)c1ccc(Cl)c(Cl)c1` (configuration not stated), for which the outcome in experiment [14], in [3] and in experiment [17] was inactive. Besides, the Potency result in experiment [5], in experiment [6], in [7], in experiment [8], in [18] and in experiment [11] was “inactive” throughout. The Potency result in experiment [12] and in experiment [13] was “inactive” in each case.
With `CCCCCCCCCCCCCCCCCCN(C)C`, the compound was classed as inactive in experiment [14], in [3] and in experiment [17]. In addition, the Potency entry in [1], in experiment [2], in [4], in experiment [7], in experiment [18] and in experiment [9] was “inactive” each time. Moreover, the Potency result in experiment [10], in experiment [11], in experiment [12] and in experiment [13] was “inactive” each time.
As for `COc1ccc(OC)c(NC(=O)CC(C)=O)c1`, the outcome in [14], in experiment [3] and in experiment [17] was inactive. In addition, the Potency result in experiment [1], in experiment [2], in [4], in [5], in experiment [6] and in experiment [7] was “inactive” in each case. For the same compound, the Potency entry in [8], in experiment [18], in experiment [9], in experiment [10], in experiment [11] and in experiment [13] was “inactive” in each case.
